High-throughput results from PubChem.
Mito fusion act: inhibitors of mitochondrial division or activators of mitochondrial fusion. actives 0.23% (n = 320,000). Potency, µM (highest dose often 46.1 µM), without a hit: at the top dose growth rescue (activation), actives largely listed as activators. S. cerevisiae fusion-defective mutant growth rescue, CellTiterGlo 48 h; further: % of control where 0% means no effect; nearly all actives have a fitted effect of over 45% in size
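S. cerevisiae fusion-defective temperature-sensitive mutants (e.g. fzo1-1, mgm1-5) grown 48 h at 37C in YPEG (ethanol/glycerol non-fermentable) medium with 23 nl compound per well; growth rescue read as CellTiterGlo luminescence.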
MCF10A rereplic: DNA re-replication induction in MCF 10a cells. Potency, µM (highest dose often 46.1 µM), for inactives: at the top dose activity, positive = re-replication, hits mostly activators. AID 624296. actives 2.9% (n = 350,000). MCF 10A DNA re-replication, Hoechst nuclear intensity, 48 h; further: % of control where 0% means no effect; nearly all actives have a fitted effect of over 50% in size
A-T KAP1 phos: candidate therapy for ataxia-telangiectasia; F2112 A-T fibroblasts, KAP-1 phosphorylation AlphaLISA; neocarzinostatin DNA damage 30 min before lysis; Potency, µM (top dose mostly 57.5 µM), for the others: at the highest dose activation, usual class: activators; actives 0.19% (n = 320,000); AID 485349; further: % of control where 0% means no effect; nearly all actives have a fitted effect of over 45% in size
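hTERT-immortalized A-T patient fibroblasts (F2112), 500 cells/well in OPTI-MEM, 1% FBS, got compounds for 60 min, then NCS for 30 min at 37C. Lysates were then assayed for phospho-KAP-1 by AlphaLISA (anti-pKAP1 donor, anti-KAP1 acceptor beads), 6 hr at 25C.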
SW480 rereplic: induces DNA re-replication in SW480 colon adenocarcinoma cells; SW480 DNA re-replication, Hoechst DNA content imaging, 48 h; Potency, µM (highest dose often 46.1 µM), for the others: at the highest dose re-replication activation, usual class: activators; actives 1.8% (n = 340,000); AID 624297; further: % of control where 0% means no effect; nearly all actives have a fitted effect of over 55% in size
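Hoechst fluorescence of nuclei (405 nm excitation, 500-530 nm emission) measured by plate-scanning imager after 48 hr compound exposure at 37 C; re-replication scored as increased number of nuclei with elevated intensity.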
Integrin act MD: activators of alpha7 integrin expression for muscular dystrophy; alpha7betagal myoblasts, beta-gal FDG fluorescence, 48 h; Potency, µM (top dose mostly 38.3 µM), inactives show at the highest dose activation, hits mostly activators; actives 0.064% (n = 350,000); AID 624291;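 further: 100% = response of the positive control SU9516; nearly all actives have a fitted effect of over 60% in size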
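alpha7betagal+/- myoblasts (passage 13, 250/well) treated 48 h at 37C with compounds at 1:260 dilution of DMSO stock. Lysed, then beta-galactosidase activity read as FDG fluorescence (ex 480/em 540) after 30 min, with pre-read for autofluorescence.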
* marks the source's active call; other numbers are inactive results; ? = inconclusive; . = no result given; ! = a repeat was not active; [ ] = another dose, or the depositor's remark. Shown are actives, neighbours in structure and some others; about 4.2% of the full set was active somewhere. The call rests on the fitted dose curve; in most records, active means well fitted activation curve with a large enough effect; inconclusive means small, poorly fitted or top-dose-only effect; inactive means no such curve, though single readings can be large or run the other way. Potency means the concentration at half of the fitted maximal effect.

SMILES	Mito fusion act	MCF10A rereplic	A-T KAP1 phos	SW480 rereplic	Integrin act MD
COc1ccc(-c2c(-c3ccc(O)cc3O)n[nH]c2C(F)(F)F)cc1	4%	?	-5%	12µM*	-23%
CS(=O)c1ccccc1-c1nc(-c2ccc([N+](=O)[O-])cc2)no1 (stereo not given)	.	3%	.	-6%	14%
CCN1CCN(c2ccc(S(=O)(=O)N3CCCCC3)cc2NC(=O)COc2ccccc2)CC1	-2%	10%	5%	10%	5%
CC(=O)c1ccc(NC(=O)c2ccc([N+](=O)[O-])o2)cc1	-19%	4.6µM*	-1%	20%	-72%
CN(c1ccccc1)S(=O)(=O)c1ccc(NC(=O)c2nc(S(C)(=O)=O)ncc2Cl)cc1	-9%	?	4%	9.2µM*	-66%
NS(=O)(=O)c1ccc(NC2=CC(=O)C(=O)c3ccccc32)cc1	-5%	?	-7%	3.3µM*	-26%
CCn1ccnc1CN1CCc2c([nH]c3ccccc23)C1CC(C)C (stereo not given)	-6%	11%	1%	-1%	?
O=C(c1cc(S(=O)(=O)N2CCOCC2)ccc1Cl)N1CCCCC1CO (stereo not given)	.	-44%	3%	10%	20%
COc1cc2ncnc(NCc3ccccc3)c2cc1OC	7%	6.5µM*	-3%	-4%	?
O=C(Nc1cccc([N+](=O)[O-])c1)NN1CCCCCC1	.	?	.	-5%	-26%
COc1ccccc1NC(=O)N(Cc1ccco1)Cc1cc2cc(C)cc(C)c2[nH]c1=O	?	?	-4%	?	-21%
COc1ccc(NC(=O)c2ccc([N+](=O)[O-])o2)cc1	-11%	16µM*	17%	2.6µM*	-59%
CC1C/C(=N\Nc2ccc(S(N)(=O)=O)cc2[N+](=O)[O-])CC(C)(C)C1 (stereo not given)	26%	21µM*	-16%	10%	34%
CC(C)N=c1c([N+](=O)[O-])nn(C)n1O	-1%	0.73µM*	-4%	?	-35%
CCC(C)Sc1cccc(-c2nc3ccccn3c2NCc2ccccc2)c1 (stereo not given)	.	18µM*	17%	1%	-22%
COc1ccc(NC(=O)c2sc3nc(N4CCCC4)c4c(c3c2N)CC(C)(C)OC4)cc1	13µM*	-9%	0%	-3%	-25%
COc1cc(C(=O)NCCNc2nc3c(C)c(C)ccc3cc2C#N)cc(OC)c1OC	2%	21µM*	10%	?	-17%
CCCCN1C(=O)C(O)(CC(=O)c2ccco2)c2cc(Br)ccc21 (stereo not given)	3%	?	-1%	15µM*	-59%
CCn1cc(S(=O)(=O)Nc2ccc(C)c(Cl)c2)cn1	0%	10%	-2%	2%	0%
CCn1nc(NC(=O)C(C)C)c2cc3cccc(C)c3nc21	22%	?	?	8.2µM*	20%
COc1cc(/C=N/NC(=O)c2ccc(CN3C(=O)c4cccc5cccc3c45)cc2)cc(OC)c1O	?	9%	41%	-4%	-51%
O=C(c1nn2c(C(F)(F)F)cc(-c3cccs3)nc2c1Br)N1CCCc2ccccc21	-17%	?	7%	?	-38%
CCOC(=O)N1CCN(C(=O)c2ccc3c(c2)N(C)C(=O)/C(=C\c2ccc(OCC)c(OC)c2)S3)CC1	17%	?	-6%	10µM*	-43%
CCN(CC)C(=O)C1=C(C)N(CCCOC)C(=O)C(CC(=O)NCCc2ccccn2)C1 (stereo not given)	.	.	.	.	5%
O=C(Cn1ncc(Cl)c(Cl)c1=O)NC1CCCCC1	-10%	1.3µM*	-3%	1.3µM*	-44%
SMILES	Mito fusion act	MCF10A rereplic	A-T KAP1 phos	SW480 rereplic	Integrin act MD
O=C(O)c1ccc(/C=N/N2CCN(Cc3ccccc3)CC2)cc1	-3%	-4%	-9%	?	-3%
Cn1nc(NC(=O)C(F)(F)F)c2ncc(-c3ccccc3)nc21	.	.	.	.	0%
COc1ccc2nc(Nc3nc(CSc4nc5ccccc5[nH]4)cc(=O)[nH]3)nc(C)c2c1	-4%	3.7µM*	0%	?	-39%
OCCCNc1c2c(nc3cc(-c4ccc(Cl)cc4)nn13)CCC2	14µM*	9%	1%[11.5 µM]	-36%	-11%
CN(C)c1ccc(/C=C2\c3ccccc3C(=O)N2c2ccccc2)cn1	.	.	.	.	-8%
Cc1ccc(-c2nc(N/N=C/c3ccccc3[N+](=O)[O-])c3ccccc3n2)cc1	-2%	13µM*	8%	7.3µM*	8%
CN(C)C(=O)Cn1cc(S(=O)(=O)Cc2ccccc2)c2ccccc21	-9%	1%	0%	-1%	4%
Cc1c(/C=N/NC(=O)c2cccs2)c2ccccc2n1Cc1ccccc1Cl	3%	16µM*	27%	15µM*	17%
CCc1nc2ccccc2c(C(=O)OCc2nc3ccccc3c(=O)[nH]2)c1C	.	21µM*	1%	12µM*	0%
Cc1ccc(S(=O)(=O)Nc2ccccc2C=NNC(=O)c2ccncc2)cc1	.	.	.	.	-27%
Cc1ccc(C)c(NC(=O)C2CCCN(c3cnccn3)C2)c1 (stereo not given)	-3%	2%	1%	-6%	-5%
O=C(NCCCO)c1cc2ccccc2[nH]1	-1%	-1%	4%	-17%	12%
CS(=O)(=O)c1ccc2nc(NC(=O)CCS(=O)(=O)c3ccccc3)sc2c1	14%	3.3µM*	-3%	3.7µM*	-65%
CCOC(=O)c1c(NC(=O)c2cccs2)sc(C)c1CC	28%	6%	24%	?	1%
COC(=O)C/C=C/[C@@H](C)[C@@H](/C=N/OC[C@@H](C)[C@H](OCc1ccccc1)C(C)C)NS(=O)(=O)c1ccc(C)cc1	8%	3%	8%	19%	.
Cc1nc2ccc(NC(=O)c3ccc4ccccc4n3)cc2s1	4µM*	-6%	7%	-1%	?
Cn1c(SCC(=O)NCC2CCCO2)ncc(C(=O)Nc2ccc(Cl)cc2)c1=O (stereo not given)	0%	18µM*	14%	4.6µM*	10%
O=C(NCCc1ccccc1)C(c1cccs1)N(C(=O)c1csnn1)C1CC1 (stereo not given)	1%	-5%	4%	10%	0%
CC(C)CC1C(=O)N(Cc2cn(Cc3ccco3)nn2)CCS(=O)(=O)N1Cc1ccc(-c2cccc(N(C)C)c2)cc1 (stereo not given)	.	.	.	.	1%
O=C(O)c1ccccc1SC1CC(=O)N(c2ccccc2)C1=O (stereo not given)	-8%	?	-3%	?	-9%
COc1ccc(N=C2S/C(=C\c3ccc(Cl)c([N+](=O)[O-])c3)C(=O)N2CCN(C)C)cc1	-35%	?	-29%	-6%	-60%
CC(/C=N/NC(=O)c1cc(-c2ccc(C)s2)[nH]n1)=C\c1ccccc1	16%	6.5µM*	-1%	?	-35%
CN(c1ccccc1)S(=O)(=O)c1ccc(Cl)c(C(=O)Nc2ccncc2)c1	8%	0%	6%	-6%	-48%
